Rows were chosen to be rich in hits. Some 28% of all compounds tested hit in one or more screens of this group.
CYP2C9 act: human CYP2C9 activators, primary screen, biochemical, luminescence; Cytochrome P450 2C9 (Homo sapiens), P11712; recombinant CYP2C9, luciferin-H conversion; stronger effect = higher value; factor 1 = untreated enzyme, 0 = blocked; activation factor at 5 µM; 96,000 compounds, 1.4% hits; AID 1024, 2008;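 active = activation factor of 2 or more for CYP2C9 at a 5 µM dose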
CYP2C9 inh: blockers of cytochrome P450 2C9 activity – biochemical, luminescence, ADME assay, primary screen; inhibition, % at 5 µM; AID 777, 2007; 96,000 compounds, 20% hits; CYP2C9 Supersomes, luciferin-H conversion; P11712;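 active = blocking of liver enzyme CYP2C9 beyond about 50% at 5 µM, limit read from the data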
CYP2C19 inh: blockers of cytochrome P450 2C19 activity – biochemical, luminescence, ADME assay, primary screen; 96,000 compounds, 21% hits; CYP2C19 Supersomes, luciferin-H EGE luminescence, 30 min; P33261; AID 778, 2007; inhibition, % at 5 µM;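 active = CYP2C19 inhibition above a set limit at 5 µM in the primary screen, cut at about 50% in these data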
Target sequence (P33261 whole entry, looked up): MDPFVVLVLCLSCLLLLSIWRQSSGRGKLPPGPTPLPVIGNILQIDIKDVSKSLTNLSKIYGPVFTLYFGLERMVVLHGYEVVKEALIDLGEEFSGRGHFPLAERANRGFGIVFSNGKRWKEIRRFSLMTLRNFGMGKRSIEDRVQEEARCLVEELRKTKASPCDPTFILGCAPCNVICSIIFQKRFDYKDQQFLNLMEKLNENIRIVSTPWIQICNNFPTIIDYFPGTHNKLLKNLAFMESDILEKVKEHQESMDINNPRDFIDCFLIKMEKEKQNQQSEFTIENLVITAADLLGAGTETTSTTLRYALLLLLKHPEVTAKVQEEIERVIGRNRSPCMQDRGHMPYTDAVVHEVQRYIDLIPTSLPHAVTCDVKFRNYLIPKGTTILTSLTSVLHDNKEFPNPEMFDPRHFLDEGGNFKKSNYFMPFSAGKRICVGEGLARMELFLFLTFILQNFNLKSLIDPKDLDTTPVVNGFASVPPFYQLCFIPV
CYP2C19 act: human CYP2C19 activators, primary screen, biochemical, luminescence; Cytochrome P450 2C19 (Homo sapiens), P33261; recombinant CYP2C19, luciferin-H EGE luminescence; stronger effect = higher value; 0 = fully inhibited enzyme, 1 = untreated enzyme; activation factor at 5 µM; 96,000 tested, under 10 active;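 active = activation factor of at least 2 at 5 µM in the primary screen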
PTK2B oligo ant: antagonists of Pyk2 self-association, primary screen, Q293 cells, FERM NanoBiT luminescence, HTS; Protein-tyrosine kinase 2-beta (Homo sapiens), Q14289; stronger effect = lower value; z-score (the deposit names both 25 µM and 10 µM); 99,000 compounds, 0.83% hits;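 active = Z-score of -3 or lower, scaled per plate to the spread of control and sample wells; inactive = z-score above -3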;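 note: negative z-score means lost luminescence so less FERM oligomerization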
Of the large screens only hits and unclear results are named; the others gave an inactive call.

CCCC(c1nnnn1C1CCCCC1)N1CCN(C2CCCC2)CC1 (stereo unspecified)	CYP2C19 inh 71.5
N/C(Cc1ccc(Cl)cc1)=N\OC(=O)c1ccccc1	CYP2C9 inh 63.4, CYP2C19 inh 66.1
CCOc1ccc(C(C)=O)cc1COc1ccc(-n2cnnn2)cc1	CYP2C9 inh 78, CYP2C19 inh 97
O=C(COc1ccc2oc(-c3ccccc3)cc(=O)c2c1)NCc1ccco1	CYP2C9 inh 57.5
CCNC(=O)NCCc1c[nH]c2ccc(Cl)cc12	CYP2C19 inh 78.1
Cc1ccc(NC(=S)N2CCC(N(C)CC3CCCO3)CC2)c(C)c1 (stereo unspecified)	none
Cc1ccc(CNC(=O)Cn2c(=O)oc3ccccc32)o1	none
O=C(Cc1c(F)cccc1Cl)c1ccc(O)cc1O	none
COCCn1nnnc1C(C(C)C)N1CCC(Cc2ccccc2)CC1 (stereo unspecified)	CYP2C9 inh 55.8, CYP2C19 inh 90.6
CC(C)Cn1c(N)c(C(=O)COC(=O)c2ccc3ccccc3n2)c(=O)n(C)c1=O	none (no result: CYP2C9 act, CYP2C9 inh, CYP2C19 inh, CYP2C19 act)
O=C(OCCNc1ncc(C(F)(F)F)cc1Cl)c1ccc(S(=O)(=O)N2CCOCC2)cc1	CYP2C19 inh 69.1
CCCOP(=O)(OCCC)C(Nc1ccc(C(C)C)cc1)c1ccc([N+](=O)[O-])cc1 (stereo unspecified)	none
COc1cc(NC(=O)Cc2ccccc2)cc(OC)c1	CYP2C19 inh 94.2
CC(=O)N(Cc1ccc(F)cc1)C1=C(NCc2ccccc2)C(=O)c2ccccc2C1=O	CYP2C9 inh 76.4, CYP2C19 inh 72.9
Cc1c(C(=O)N2CCOCC2)sc2nc(-c3ccccc3)cn12	none
O=C(Cn1nnc2ccccc21)NC1CCCCC1	CYP2C19 inh 55
CCOC(=O)C1=C(c2ccccc2)N=C2SCC(=O)N2C1c1cccc(OC)c1 (stereo unspecified)	CYP2C9 inh 54, CYP2C19 inh 87
COc1ccc(Cl)cc1NC(=O)NC1CCCCC1	none
CC(C)CNS(=O)(=O)c1ccc(C(=O)Nc2ccc3c(c2)OCCO3)cc1	none
Cc1ccccc1Nc1nc(N)nc(CSc2nnnn2-c2ccccc2)n1	CYP2C9 inh 82.4, CYP2C19 inh 87.6
O=C(Nc1ccc(Cn2cccn2)cc1)c1ccc(COc2ccccc2Br)cc1	none
O=c1[nH]c2ccccc2c(=O)n1Cc1ccccc1	none
COC(=O)c1ccc(-c2ccc(CNCC(O)c3ccccc3)o2)cc1 (stereo unspecified)	CYP2C19 inh 59.9
CCc1cccc(C)c1NC(=O)CSc1ncn[nH]1	none
COc1ccc(C2(CNC(=O)c3ccco3)CCOCC2)cc1	none
COc1cccc(CNC(=O)CSCc2cnn(-c3ccccc3)c2-n2cccc2)c1OC	CYP2C9 inh 97, CYP2C19 inh 94
CCOc1cccc(C(=O)Nc2ccccc2OC(F)F)c1	CYP2C19 inh 56
Cc1cc(C(=O)Nc2c(F)cc(F)cc2Br)c(C)o1	none
COc1ccc(NC(=O)N2CCC(NC(=O)c3ccco3)CC2)cc1	none
O=C(CCCc1c[nH]c2ccccc12)N1CCN(S(=O)(=O)c2cccs2)CC1	none
Cc1nc2ccccc2nc1N1CCCCC1	none
COc1ccccc1-c1c(C(F)(F)F)oc2cc(OS(C)(=O)=O)ccc2c1=O	none (no result: CYP2C9 act, CYP2C9 inh, CYP2C19 inh, CYP2C19 act)
CN(CC(=O)NCc1ccccc1)S(=O)(=O)c1cnc[nH]1	CYP2C9 inh 79.8, CYP2C19 inh 99.5
CC(C)N(Cc1nc(-c2ccc(Cl)cc2)no1)C(=O)c1cccs1	CYP2C9 inh 89.1, CYP2C19 inh 78.1
CC1C(C#N)=C(N)OC2=C1C(=O)CC(C)(C)C2 (stereo unspecified)	none
CCOC(=O)c1[nH]c2ccccc2c1NC(=O)Nc1ccc(OC)cc1	none
C/C(=N\O)c1ccccc1C(=O)O	PTK2B oligo ant -3.28
Cc1ccnc(NS(=O)(=O)c2ccc(NS(=O)(=O)c3ccccc3)cc2)n1	none (no result: CYP2C9 act, CYP2C9 inh, CYP2C19 inh, CYP2C19 act)
COc1ccccc1NC(=O)CSc1nnc(Cc2ccccc2)o1	none
COCCCNC(=O)Cn1nnc(-c2ccccc2NC(=O)c2ccccc2F)n1	CYP2C9 inh 87.5, CYP2C19 inh 56.9
CCc1ccc(OCC(=O)Nc2ncc3c(n2)CC(C)(C)CC3=O)cc1	none
CCOCCCNC(=O)c1ccc(CS(=O)(=O)Cc2ccccc2F)o1	none
Cc1cc(=O)[nH]c(SCn2nnc3ccccc3c2=O)n1	none
CCOC(=O)c1ccc(CNCc2ccc(C)cc2)cc1	none (no result: CYP2C9 act, CYP2C9 inh, CYP2C19 inh, CYP2C19 act)
Cc1c(C(=O)N2CCN(c3ccccn3)CC2)sc2ncnc(N3CCOCC3)c12	CYP2C9 inh 57.5
O=C(NCCc1c[nH]c2ccccc12)C(F)(F)F	none
COC(=O)c1ccc(C)c(NS(=O)(=O)c2ccc(OC)c(OC)c2)c1	CYP2C9 inh 58.2, CYP2C19 inh 81.8
CN1CCN(c2cc3c(c4c2[nH]c2ccccc24)C(=O)CC(C)(C)C3)CC1	CYP2C9 inh 78, CYP2C19 inh 61 (no result: PTK2B oligo ant)
O=C(NCCOc1ccccc1)c1n[nH]c(=O)c2ccccc12	none
Cc1cc2ccccc2n2c(SCC(=O)N3CCc4ccccc4C3)nnc12	none (no result: CYP2C9 act, CYP2C9 inh, CYP2C19 inh, CYP2C19 act)
Cc1ccc2[nH]c(C(=O)O)c(NC(=O)CN3CCN(c4cccc(C)c4C)CC3)c2c1	CYP2C9 inh 83
Nc1nc(Cl)cc(Sc2ccc3ccccc3c2)n1	none
COc1cc(NC(=O)C2CC(=O)NC3=C2C(=O)CCC3)cc(OC)c1 (stereo unspecified)	none
COC(=O)C1=NN(C(=O)c2ccc(Cl)cc2)C(O)(c2ccccc2)C1 (stereo unspecified)	none
COCCNC(=O)CN(c1ccc(C)cc1)S(=O)(=O)c1ccc(SC)cc1	CYP2C9 inh 76.9, CYP2C19 inh 97.6
Cc1cccc(NC(=O)CN2CCN(CC(=O)Nc3cccc(C)c3)CC2)c1	none
CCCc1cc(=O)n2[nH]c(NCc3cccs3)nc2n1	none
O=c1c2ccccc2c(C=NCCCN2CCOCC2)c(O)n1Cc1ccccc1	CYP2C9 inh 71.3, CYP2C19 inh 64.8
COc1ccc(OC)c(N(CC(=O)Nc2ccc3c(c2)OCCO3)S(C)(=O)=O)c1	CYP2C9 inh 76, CYP2C19 inh 64
CCOC(=O)C1CCCN(C(=O)C2CCN(S(=O)(=O)c3cccs3)CC2)C1 (stereo unspecified)	CYP2C9 inh 64, CYP2C19 inh 75
CC(C)C(=O)NC(c1ccco1)c1c(O)ccc2ccccc12 (stereo unspecified)	CYP2C9 inh 66
O=c1c2ccccc2c(-c2ccccc2)nn1-c1cc(Cl)ccc1[N+](=O)[O-]	CYP2C19 inh 61.0
CNC(=O)N(C1=NCC(C)S1)c1ccc(F)cc1F (stereo unspecified)	CYP2C19 inh 62

Screening results (PubChem BioAssay)
